# Bioassay records as filed in PubChem.
# A selection: hits, their analogues and other compounds. The true share with any hit is near 2.2%.
# LDHA inh: LDHA (human) enzyme inhibition; actives 0.15% (n = 480,000); activity change, % (values are at about 110 or 230 µM); P00338; AID 1347041; purified LDHA, NADH/diaphorase-resazurin fluorescence; active compounds read low; in the data active = activity change below about -30%; inconclusive = mostly about -25% to -30%;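 also: plate controls were DMSO wells for no effect and wells without enzyme for full effect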
#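 Enzyme activity of human lactate dehydrogenase 5 (2 nM; 0.06 mM NADH, 0.2 mM pyruvate, 5 min, RT) is measured via a resazurin/diaphorase fluorescence readout of residual NADH.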
# mIDH1 inhibitor: inhibitors of human mutant IDH1 R132H. actives 0.093% (n = 390,000). IDH1-R132H enzyme, NADPH consumption, diaphorase/resazurin fluorescence. Potency, µM (series often up to 76.6 µM), inactives show at the highest dose activity change, negative = inhibition, usual class: inhibitors; also: potency is read from the fitted curve at half-maximal effect; % is scaled to controls: 0 for no effect and ±100 for the full control effect; nearly all actives have a fitted effect of over 65% in size
# Target sequence (O75874 whole entry R132H, stated change not applied): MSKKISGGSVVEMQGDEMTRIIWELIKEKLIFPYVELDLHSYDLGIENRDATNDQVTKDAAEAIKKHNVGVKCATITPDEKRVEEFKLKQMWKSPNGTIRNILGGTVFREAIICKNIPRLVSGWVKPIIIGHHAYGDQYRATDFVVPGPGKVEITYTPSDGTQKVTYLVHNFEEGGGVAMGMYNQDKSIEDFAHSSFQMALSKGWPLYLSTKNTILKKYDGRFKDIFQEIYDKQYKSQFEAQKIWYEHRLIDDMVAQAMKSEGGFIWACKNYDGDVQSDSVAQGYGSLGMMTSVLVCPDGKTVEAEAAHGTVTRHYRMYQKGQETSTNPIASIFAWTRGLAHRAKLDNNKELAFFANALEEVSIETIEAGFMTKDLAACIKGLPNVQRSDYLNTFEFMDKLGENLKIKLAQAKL
#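 IDH1-R132H (0.5 ug/mL) preincubated 30 min with compound, then NADPH (0.016 mM) and alpha-KG (2 mM) added; 80 min at RT, pH 7.5. Remaining NADPH coupled via diaphorase/resazurin to fluorescence (540/590 nm); concentration-response curves normalized to no-enzyme control.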
# ATXN2 expr inh: reduces ATXN2 reporter expression in HEK-293 cells. HEK-293 ATXN2-luciferase reporter, luminescence, 24 h. Potency, µM (top dose mostly 57 µM), inactives show top-dose activity change, negative = inhibition, hits mostly inhibitors. actives 0.72% (n = 360,000); also: potency is read from the fitted curve at half-maximal effect; % is scaled to controls: 0 for no effect and ±100 for the full control effect; nearly all actives have a fitted effect of over 55% in size
#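 ATXN2-luciferase reporter cells (luciferase flanked by upstream and downstream ATXN2 gene portions) were treated 24 h at 37 °C with compounds at up to 57 uM. SteadyGlo luminescence gave expression; GF-AFC fluorescence gave viability.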
# TGFb inhibitor: inhibitors of TGF-b signaling; Potency, µM (series often up to 46.1 µM), for inactives: top-dose activity, negative = inhibition, most hits filed as inhibitors; HepG2 CAGA-GFP TGF-b/SMAD3 reporter, GFP fluorescence, 18 h; TGF-beta stimulated, 500 pg/mL final; actives 1.2% (n = 410,000); also: potency is read from the fitted curve at half-maximal effect; % is scaled to controls: 0 for no effect and ±100 for the full control effect; nearly all actives have a fitted effect of over 65% in size
#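 Per well, imaged GFP fluorescence of HEPG2 CAGA-GFP cells gives the signal; cells get compound, then TGF-beta (500 pg/mL final), 18 h at 37 degrees C; %Activity versus -TGF-beta and +DMSO controls.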
# ATXN viability: cell viability loss in ATXN counter-screen | S2 cells (HEK-293 line with an ATXN2-luciferase reporter) viability, CellTiter-Fluor protease fluorescence, 24 h | Potency, µM (doses to about 56.7 µM), most hits filed as cytotoxic | actives 0.49% (n = 400,000) | AID 651635; also: potency is read from the fitted curve at half-maximal effect; nearly all actives have a fitted effect of over 40% in size
# HepG2 tox: HepG2 cytotoxicity, counter-screen for TGF-b inhibitors; HepG2 CAGA-GFP viability, ATP luminescence, 18 h; Potency, µM (top dose mostly 46.1 µM), inactives show at the top dose activity change, negative = cytotoxicity, hits mostly cytotoxic; actives 0.76% (n = 410,000); AID 588856; also: potency is read from the fitted curve at half-maximal effect
#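 HepG2 CAGA-GFP cells (1000/well, DMEM with 1% FBS) received compound, then TGF-beta at 500 pg/mL final, and were incubated 18 hours at 37 degrees C. Viability was read by CellTiter-Glo luminescence. Media-only wells were set as complete cell-killing and DMSO as no toxicity.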
# * = called active by the depositor; i = inactive; ? = inconclusive; . = no result shown; ! = a repeat was not active. Unless noted, calls follow the shape of the dose curve; as a rule, active = well fitted curve in the direction sought with a large enough effect; inconclusive = small, poorly fitted or top-dose-only effect, or another doubt; inactive = no such curve, though single readings can be large; an effect the other way counts as inactive or inconclusive.
SMILES,LDHA inh,mIDH1 inhibitor,ATXN2 expr inh,TGFb inhibitor,ATXN viability,HepG2 tox
CCc1ccc(Nc2nc(N)nc(CSc3nc4ccccc4s3)n2)cc1,2,-14%,-35%,?,?,7.9µM*!
CC(/C=N/NC(=O)c1nnn(-c2nonc2N)c1CN(C)C)=C\c1ccco1,21,2%,-9%,11%,i,-9%
Cc1[nH]ncc1N=Cc1ccc([N+](=O)[O-])cc1,0,-2%,-2%,-4%,i,2%
COc1cccc(Nc2nc(C(N)COCc3ccccc3)cs2)n1 (centres undefined),-5,.,-22%,?,i,11µM*
COC(=O)C1=C(C)N(Cc2ccccc2)C(=NCCc2c[nH]c3ccccc23)N[C@H]1c1ccccc1,-1,5%,?,?,?,10µM*
CCN(CC)c1ccc2cc(C(C)=O)c(=O)oc2c1,-1,1%,14%,11%,i,-14%
COc1cc(CN2C(=O)CC[C@@H]3CN(Cc4ccccn4)CC[C@@H]32)cc(OC)c1OC,.,.,.,.,i,.
O=C(N/N=C/C=C/c1ccccc1[N+](=O)[O-])c1ccncc1,1,2%,9%,15%,i,-2%
COc1ccc(-n2ncc(Cl)c(Cl)c2=O)cc1,-3,1%,?,?,3.8µM*,-30%
CCc1cc(-c2[nH]ncc2-c2ccc3c(c2)OCO3)c(O)cc1O,2,14%,11µM*,?,?,-94%
O=C1CCCC(O)=C1C=NCc1ccccc1,0,9%,4.7µM*,-10%,i,1%
CCn1c(SCC(=O)N2CCCCCC2)nc2c([nH]c3ccccc32)c1=O,-3,1%,-17%,8%,?,0%
O=C(N/N=C/c1ccc(-c2ccc(S(=O)(=O)Nc3ncccn3)cc2)o1)c1cc2ccccc2cc1O,-46*,-6%,-16%,?,i,-34%
O=C(c1ccco1)N1N=C(c2ccc(Br)cc2)CC1(O)C(F)(F)F (centres undefined),-8,0%,3%,7.9µM*,i,-41%
C=C(C)COc1ccc(-c2nc(N)ncc2-c2ccc(Br)cc2)c(O)c1,-1,-4%,-8%,16µM*,i,-105%
Cc1sc2nc(C3CCCCC3)nc(SCC(=O)N3CC(=O)Nc4ccccc43)c2c1C,4,2%,-6%,0%,?,15%
Cc1cc(C)cc(OC(C)C(=O)Nc2ccc3nsnc3c2)c1 (centres undefined),-18,.,.,.,.,.
COc1ccccc1NC(=O)N1CCN(c2ccc3nnc(-c4ccc(F)cc4)n3n2)CC1,6,0%,18µM*!,?,.,-21%
CC(=O)c1ccc(OCCCC(=O)Nc2ccc(Cl)c(S(=O)(=O)N3CCOCC3)c2)cc1,-9,4%,.,?,i,-5%
Cc1c(C(=O)OCc2ccccc2)[nH]c2c1C(=O)CC(c1ccco1)C2 (centres undefined),-4,-18%,-13%,2.5µM*,?,-44%
COC(=O)C(C)Sc1nc2c(c(=O)n1-c1ccccc1)SCC2 (centres undefined),5,6%,0%,-13%,i,-9%
COCCn1c(SC(C)C#N)nnc1-c1ccc(Cl)cc1 (centres undefined),0,.,.,.,.,.
CCOc1cc(Br)cc(/C=C2\SC(=Nc3ccccc3)NC2=O)c1O,-2,2%,.,10µM*,?,-82%
COc1ccc(N(CC(=O)NC2CCCC2)S(=O)(=O)c2c(C)[nH]c(=O)[nH]c2=O)cc1,-9,-13%,-13%,0%,i,1%
COc1cc(SC)ccc1C(=O)N1CC(C)CC(C)C1 (centres undefined),-1,.,.,.,.,.
SMILES,LDHA inh,mIDH1 inhibitor,ATXN2 expr inh,TGFb inhibitor,ATXN viability,HepG2 tox
C=CCn1cc(CN2CCC(C(=O)Nc3cccc(-c4cccc(Cl)c4)c3)CC2)c(C)n1,-3,-8%,.,?,?,16µM*
Cc1nnc2sc(SCc3ccccc3Cl)nn2c1=O,-6,-2%,-16%,1%,i,15%
CC(=O)NN1C(=O)c2ccc3c4c(ccc(c24)C1=O)C(=O)N(NC(C)=O)C3=O,15,3%,.,7.9µM*,.,10µM*
COc1cccc2sc(N(CCCN(C)C)C(=O)c3ccc(S(=O)(=O)N4CCc5ccccc5C4)cc3)nc12,-4,0%,?,?,?,-79%
O=C(Nc1cccc(S(=O)(=O)N2CCOCC2)c1)c1c2c(nc3ccccc13)CCC2,-9,-3%,1%,10%,?,20%
C=CC(=O)Nc1ccc(CN2C(=O)N(c3c(Cl)c(OC)cc(OC)c3Cl)Cc3cnc(NCCCCN(CC)CC)nc32)cc1,5,-6%,?,?,11µM*,-83%
COc1ccc(C(C(=O)NC2CCCCC2)N(Cc2cccs2)C(=O)Cc2c[nH]c3ccccc23)cc1OC (centres undefined),-12,-2%,-14%,-1%,i,-1%
COc1ccc(OC)c(S(=O)(=O)NCCC2=CCCCC2)c1,5,1%,-12%,-25%,i,0%
O=C(CN1CCOCC1)Nc1ncc(Cc2ccccc2Cl)s1,-3,5%,6%,2%,?,1%
COc1ccc(CNCCC(c2ccccc2)c2ccc(OC(C)C)cc2)cc1OC (centres undefined),-2,-10%,-24%,?,i,-104%
CCOC(=O)CSc1nnc2n(-c3ccccc3)c(=O)c3c4c(sc3n12)CC(C(C)(C)C)CC4 (centres undefined),5,-8%,?,?,.,11µM*
Cc1ccccc1CS(=O)(=O)Cc1ccc(C(=O)NCCc2ccc(Cl)cc2)o1,-1,1%,.,14µM*,.,-19%
c1ccc2c3c([nH]c2c1)CCCC3,-1,.,.,9%,.,-2%
O=[N+]([O-])c1cccnc1Sc1ccc(F)cc1,4,9%,-13%,-13%,i,7.1µM*
COc1cccc(NC(=O)CSc2nc3c(sc4ccccc43)c(=O)n2CCCN2CCCC2)c1,-5,2%,.,?,22µM*,-75%
